{"source": "PubChem BioAssay AID602310", "about": "(National Center for Advancing Translational Sciences (NCATS), 2012)", "note": "Hit rate of the full screen: of about 410,000 compounds, about 310 (0.076%) were called active. Roughly 2% stayed inconclusive and do not appear here. Many of the other results were omitted from the sample, so actives are more common in it than they were. A number with no mark means an inactive call. Calls follow the shape of the dose curve; as a rule, active = well fitted curve in the direction sought with a large enough effect; inconclusive = small, poorly fitted or top-dose-only effect; inactive = flat fitted curve, though single readings scatter. % is scaled to controls: 0 for no effect and ±100 for the full control effect; potency is read from the fitted curve at half-maximal effect.", "data": [{"molecular_target": "DNA dC->dU-editing enzyme APOBEC-3G (Homo sapiens) (UniProt Q9HC16)", "sequence (Q9HC16 whole entry, looked up)": "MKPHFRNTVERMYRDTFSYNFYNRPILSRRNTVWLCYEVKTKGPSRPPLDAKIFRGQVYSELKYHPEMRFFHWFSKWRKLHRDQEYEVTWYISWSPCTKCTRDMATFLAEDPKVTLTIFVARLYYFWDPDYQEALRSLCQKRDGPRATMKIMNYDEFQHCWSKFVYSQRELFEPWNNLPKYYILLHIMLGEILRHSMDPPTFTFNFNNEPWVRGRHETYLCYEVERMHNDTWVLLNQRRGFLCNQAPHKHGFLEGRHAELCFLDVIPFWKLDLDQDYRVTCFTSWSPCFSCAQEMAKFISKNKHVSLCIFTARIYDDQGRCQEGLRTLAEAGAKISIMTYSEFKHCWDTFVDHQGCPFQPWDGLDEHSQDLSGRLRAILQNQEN", "experiment": "qHTS for Inhibitors of Vif-A3G Interactions: qHTS; also: nearly all actives have a fitted effect of over 60% in size;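 as to activity, negative = active: hits raise eYFP signal because A3G escapes Vif-driven loss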", "conditions": "HeLa A3G-eYFP + Vif (tagged APOBEC3G with the HIV-1 protein that degrades it), YFP fluorescence, overnight; series mostly up to 46.1 µM; activity, negative = active: at the top concentration", "source_text": "The recent discovery and characterization of host restriction factors, which provide a potent defense to invading retroviruses, has provided new targets for antiviral drug development. APOBEC3G (A3G) and APOBEC3F (A3F) are potent cytidine deaminases that block HIV-1 replication; HIV-1 expresses the Vif protein, which counteracts A3G and A3F by binding to them and inducing their proteasomal degradation. The Vif-A3G and Vif-A3F interactions provide two potential targets for development of small molecules which can interfere with the ability of Vif to degrade A3G or A3F. […] To identify inhibitors that can interfere with Vif mediated degradation of A3G and A3F, we have developed Hela cell lines that stably express A3G or A3F tagged with eYFP at the C-terminal end (A3G-eYFP or A3F-eYFP, respectively) and Vif. In the absence of an inhibitor, Vif induces degradation of A3G-eYFP and A3F-eYFP, and the cells are not fluorescent. In the presence of an inhibitor, it is expected that Vif will be unable to degrade A3G-eYFP and/or A3F-eYFP, resulting in an increase in yellow fluorescence. In this assays Vif A3G was screened against the Molecular Library Small Molecule Repository (MLSMR). NIH Chemical Genomics Center [NCGC] NIH Molecular Libraries Probe Centers Network [MLPCN] MLPCN Grant: MH093245 Assay Submitter (PI): Vinay Pathak, National Cancer Institute\n5 uL of 700 cells/well of A3G-YFP cells are dispensed into black, clear bottom plates. The plates are incubated overnight at 37 deg C. 23 nL of compounds are added by pintool. The plates are incubated overnight at 37 deg C and then read on the TTP Acumen (Ex 488/ Em 500-530).", "units": {"activity, negative = active": "%"}, "values": [{"smiles": "CCc1cc2c(cc3c(=O)n(CC(=O)N4CCN(c5cc(Cl)ccc5C)CC4)nc(CC)n32)s1", "activity, negative = active": 0.482}, {"smiles": "Cc1ccc(Cl)cc1N1CCN(S(=O)(=O)c2cc3[nH]c(=O)c(=O)[nH]c3cc2C)CC1", "activity, negative = active": 0.0103}, {"smiles": "CCN(C(=O)CSc1nnc(C)n2c1cc1occc12)c1ccccc1", "activity, negative = active": -4.9}, {"smiles": "Cc1cccc(-c2nnc(SC(C)C(=O)Nc3ccccc3)n2C)c1", "note": "(stereo unspecified)", "activity, negative = active": -0.805}, {"smiles": "O=[N+]([O-])c1ccc(/C=C/c2ccc3cccnc3c2)cc1", "activity, negative = active": -2.68}, {"smiles": "CN(C)c1ccc(/C=c2\\[nH]c(=O)/c(=C/c3ccc(N(C)C)cc3)[nH]c2=O)cc1", "activity, negative = active": -0.485}, {"smiles": "COc1ccc(C2/C=C\\CN(Cc3ccco3)C(C)C(=O)N2Cc2ccc(F)cc2)cc1", "note": "(stereo unspecified)", "activity, negative = active": 3.73}, {"smiles": "O=C(Nc1ccc(Cl)cc1)c1cnn2c1NC(=C1CC1)C=C2C(F)F", "activity, negative = active": -0.955}, {"smiles": "CCCCN1C(=O)c2[nH]nc(-c3ccccc3O)c2C1c1cccc(OCc2ccccc2)c1", "note": "(stereo unspecified)", "activity, negative = active": -29.4}, {"smiles": "COc1cccc(C(=O)NC(=O)Nc2ccc(-c3cc(C(F)(F)F)nn3-c3ccccc3)cc2)c1", "activity, negative = active": 3.03}, {"smiles": "CCOC(=O)N1CCC(NC(=O)c2cnn(-c3cccc(C)c3)c2C2CCN(C(=O)OC(C)(C)C)CC2)CC1", "activity, negative = active": 1.48}, {"smiles": "Cc1nn(CC(=O)N2CCN(c3cccc(C(F)(F)F)c3)CC2)c(=O)c2cc3sccc3n12", "activity, negative = active": 1.37}, {"smiles": "COc1ccc2[nH]c3c(c2c1)CCN(C(=O)CCC1CCCC1)C3c1ccc(F)cc1", "note": "(stereo unspecified)", "activity, negative = active": -9.23}, {"smiles": "COc1cc(OC)c(OC)cc1/C=C/c1nc2ccccc2c(=O)n1-c1ccc(Br)c(C)c1", "activity, negative = active": -5.3}, {"smiles": "COc1cc2[nH]c(C)c(CCN3CCN(c4ccccc4)CC3)c2cc1OC", "activity, negative = active": 1.15}, {"smiles": "CCCCS(=O)(=O)c1oc(-c2cccs2)nc1S(=O)(=O)c1ccccc1", "activity, negative = active": -18.8}, {"smiles": "ClC/C=C/C[n+]1ccccc1Cl", "activity, negative = active": 3.06}, {"smiles": "CN(N=O)c1ccc(C=C2c3ccccc3-c3ccccc32)cc1", "activity, negative = active": -1.54}, {"smiles": "COc1ccc(-c2nc3c(c(SCC(=O)Nc4ccc(C(=O)O)cc4)n2)Cc2ccccc2O3)cc1", "activity, negative = active": 3.8}, {"smiles": "CCc1ccc(Nc2nn3c(=O)c4cc5c(cc4nc3s2)OCO5)cc1", "activity, negative = active": 3.36}, {"smiles": "CCS(=O)(=O)N1CCc2cc(C(=O)NCc3ccc(C)cc3)ccc21", "activity, negative = active": 1.84}, {"smiles": "Cc1ccccc1NC(=O)COc1cccc2c1CCNC2=O", "activity, negative = active": -0.461}, {"smiles": "O=C(COc1ccccc1C(=O)Nc1ccccc1)Nc1cccc(F)c1", "activity, negative = active": -2.9}, {"smiles": "CCn1c(/C=C/c2ccc([N+](=O)[O-])o2)nc2ccccc2c1=O", "Potency": "3.98 µM (active)"}, {"smiles": "CCn1c(CNc2ccc(OC)cc2)nnc1SCC(=O)c1ccc(OC)cc1", "activity, negative = active": 0.533}, {"smiles": "CCOc1cccc2c1N[C@@H](c1ccc(C(=O)O)cc1)[C@H]1CC=C[C@@H]21", "activity, negative = active": 1.39}, {"smiles": "OCCNc1ncnc2oc(-c3ccco3)c(-c3ccco3)c12", "activity, negative = active": -5.55}, {"smiles": "O=C(C[n+]1ccncc1)c1ccc2c(c1)CCCC2", "activity, negative = active": -7.56}, {"smiles": "CCCCOc1ccc(C(=O)N2CC(=O)Nc3ccc(Br)cc3C2c2ccc(F)cc2)cc1", "note": "(stereo unspecified)", "activity, negative = active": -0.538}, {"smiles": "CCCCNC(=O)Cn1c(SCc2cccc(Cl)c2)nc2ccncc21", "activity, negative = active": 0.68}, {"smiles": "CCc1nnc(SCc2c(F)cccc2Cl)c2cc3sccc3n12", "activity, negative = active": -1.5}, {"smiles": "COC(=O)c1ccccc1NC(=O)c1cnn(-c2ccc(F)cc2)c1-n1cccc1", "activity, negative = active": -4.09}, {"smiles": "S=c1[nH]c(=S)c2n[nH]nc2[nH]1", "activity, negative = active": 4.48}, {"smiles": "CCc1nn(CC(=O)Nc2cccc(C)c2C)c(=O)c2cc3sccc3n12", "activity, negative = active": 2.56}, {"smiles": "CCCCC(CCCC)c1ccc(C=Nc2ccc(/C=C/c3ccnc4ccccc34)cc2)cc1", "activity, negative = active": -7.47}, {"smiles": "Cn1nnnc1SCCNCc1ccc(Cl)c(Cl)c1", "activity, negative = active": -0.946}, {"smiles": "CCn1c(CNC(=O)C23CC4CC(CC(C4)C2)C3)nnc1SCC(=O)Nc1ccc(OC)cc1", "Potency": "10 µM (active)"}, {"smiles": "COc1ccc(CCNC(=O)Cn2c(=O)cc(C(F)(F)F)c3c(C)nn(C)c32)c(OC)c1", "activity, negative = active": 4.39}, {"smiles": "CCc1ccc(C(=O)CC2(O)C(=O)N(CCc3ccccc3)c3ccc(Br)cc32)cc1", "note": "(stereo unspecified)", "activity, negative = active": -13.6}, {"smiles": "CCOc1ccc(C(=O)/C=C/c2cn(CC(O)CN3CCCCCC3)c3ccccc23)cc1", "note": "(stereo unspecified)", "activity, negative = active": -4.47}, {"smiles": "COc1cc2nc(C#Cc3nc4cc(OC)c(OC)cc4[nH]3)[nH]c2cc1OC", "activity, negative = active": 0.338}, {"smiles": "Cc1cccc(CN2Cc3cccc4c3[C@H](C=CC4)CC2=S)c1", "activity, negative = active": 3.11}, {"smiles": "CC(C)(C)c1ccc(C(=O)NCC(c2ccc(Cl)cc2)N2CCOCC2)cc1", "note": "(stereo unspecified)", "activity, negative = active": 1.59}, {"smiles": "O=C1NC(c2cccc(Cl)c2)Nc2ccccc21", "note": "(stereo unspecified)", "Potency": "11.2 µM (active)"}, {"smiles": "CCOC(=O)N1CCc2c(sc(NCc3cccc(F)c3)c2C(=O)Nc2ccccc2OCC)C1", "activity, negative = active": -3.66}, {"smiles": "Brc1cccc(-c2nnn3c2nc(NC2CCCCC2)c2ccccc23)c1", "activity, negative = active": 5.7}, {"smiles": "Cc1ccc2onc(CC(=O)N3CCN(c4ccc(Cl)cc4)CC3)c2c1", "activity, negative = active": 0.252}, {"smiles": "O=C1CN(C(=O)Nc2ccccc2C(F)(F)F)C(c2ccccc2)c2c(sc3c2CCCC3)N1", "note": "(stereo unspecified)", "activity, negative = active": -1.24}, {"smiles": "Cc1csc(NCC(=O)c2c[nH]c3ccccc23)n1", "activity, negative = active": -3.43}, {"smiles": "O=C(Nc1ccc([N+](=O)[O-])cc1)c1cnn2c1NC(=C1CC1)C=C2C(F)F", "activity, negative = active": 0.78}, {"smiles": "CC1(C)CC(=O)c2cc(C(=O)NCc3ccccc3)c(=O)[nH]c2C1", "activity, negative = active": -3.12}, {"smiles": "CCOC(=O)c1ccc(NC(=O)C2CC(=O)NC(=Nc3ccc(C)c(C)c3)S2)cc1", "note": "(stereo unspecified)", "activity, negative = active": 1.17}, {"smiles": "Cc1cc(Cl)ccc1OCC(=O)N(Cc1ccc(N(C)C)cc1)C1CCS(=O)(=O)C1", "note": "(stereo unspecified)", "activity, negative = active": 0.29}, {"smiles": "OC(CBr)C[n+]1cccc2cc(Br)ccc21", "note": "(stereo unspecified)", "activity, negative = active": -3.43}, {"smiles": "CCOc1ccccc1NC(=O)Cn1c(=O)n(-c2cccc(C)c2)c(=O)c2c1c1cc(OC)ccc1n2C", "activity, negative = active": 0.805}, {"smiles": "Cc1cc(C)cc(NC(=O)CSc2nc3nccnc3c(=O)n2CCc2c[nH]c3ccccc23)c1", "activity, negative = active": 6.02}]}]}
